Source: PubChem BioAssay AID1851 (National Center for Advancing Translational Sciences (NCATS), 2009)
The whole screen tested about 16,000 compounds, of which about 5,700 (36%) were called active. About 24% were inconclusive and are not listed. Calls follow the shape of the dose curve; as a rule, active = well fitted curve in the direction sought with a large enough effect; inconclusive = small, poorly fitted or top-dose-only effect, or effect the other way; inactive = no such curve, though single readings can be large or run the other way. This is one part of the list.

target: Cytochrome P450 1A2 (Homo sapiens) (UniProt P05177); test: Cytochrome panel assay with activity outcomes; conditions: recombinant CYP, pro-luciferin dealkylation, luminescence, p450-cyp1a2; series mostly up to 57.1 µM; activity, negative = inhibition: at the top concentration
Sequence (P05177 whole entry, looked up): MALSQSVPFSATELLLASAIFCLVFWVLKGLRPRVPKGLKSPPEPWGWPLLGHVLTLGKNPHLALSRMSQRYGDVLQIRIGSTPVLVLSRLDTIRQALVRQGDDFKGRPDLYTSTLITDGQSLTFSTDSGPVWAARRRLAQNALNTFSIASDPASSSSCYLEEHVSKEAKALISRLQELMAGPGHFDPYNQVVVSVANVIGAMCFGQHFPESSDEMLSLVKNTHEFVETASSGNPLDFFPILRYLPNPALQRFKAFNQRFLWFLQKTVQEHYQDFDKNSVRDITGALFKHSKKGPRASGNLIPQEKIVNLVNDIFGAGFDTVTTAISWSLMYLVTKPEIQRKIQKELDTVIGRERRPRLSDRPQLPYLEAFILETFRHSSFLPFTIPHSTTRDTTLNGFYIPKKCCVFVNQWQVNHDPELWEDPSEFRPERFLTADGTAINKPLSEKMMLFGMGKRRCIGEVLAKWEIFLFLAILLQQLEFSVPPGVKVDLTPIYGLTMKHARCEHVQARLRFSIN
% is scaled to controls: 0 for no effect and ±100 for the full control effect.

activity, negative = inhibition, inactive:
Cc1c(NC(=O)/C=C/C(=O)O)cccc1[N+](=O)[O-] -12.2%
Cc1noc(C)c1C(=O)N1CCC2(CCN(Cc3ccccc3)CC2)CC1 -5.81%
CCOC(=O)C1CCN(C(=O)C2CCN(S(=O)(=O)N3CCCC3)CC2)CC1 6.04%
Cc1ccc(S(=O)(=O)NC(=O)Nc2ncn[nH]2)cc1 -21.4% [at 2.29 µM]
O=C(CCc1ccccc1)NNC(=O)C1CCCCC1 -5.87%
Cc1ccc(/C=C/C2=Cc3c(sc(NC(=O)CSc4n[nH]c(N)n4)c3C#N)C(C)(C)C2)o1 -29.2%
COc1cc2cc(CN(CCCO)S(=O)(=O)c3ccccc3Cl)c(=O)[nH]c2cc1OC -22.7%
NOCC(=O)O -5.6%
CC(C)C(NS(=O)(=O)c1cccs1)C(=O)NCCN1CCN(c2ccccc2)CC1 (centres undefined) -16.6%
CCC1NC(=S)N(C2CCCCC2)C1=O (centres undefined) -4.86%
CS(=O)(=O)N1CCC2(CC1)CN(C(c1ccccc1)c1ccccc1)C2 -1.89%
CC(C)(CS)C(=O)N1CCC[C@H]1C(=O)O 10.1% [at 25.6 µM]
C=CC[C@@H]1C=C[C@@H](O/N=C\C[C@@H]2C=C[C@H](OC(C)=O)[C@H](COC(C)=O)O2)[C@@H](CO)O1 -8.91% [at 11.4 µM]
COc1cccc(-c2nc(CS(=O)(=O)CC(=O)NCCCOC(C)C)c(C)o2)c1 -11.6%
Cc1ccccc1C(=O)Oc1ccc(Br)cc1C(=S)N1CCCC1 -24.8%
COCCNC(=O)CSc1ncnc2sccc12 -12.2%
CC(C)N1CCN(c2ccc(OC[C@@H]3CO[C@@](Cn4cncn4)(c4ccc(Cl)cc4Cl)O3)cc2)CC1 -3.45% [at 25.6 µM]
CCCc1cc2c(n1Cc1cc(F)cc(F)c1)C(C)C1CN(C(=O)c3ccccc3)C(C)(C(=O)OC)C21 (centres undefined) -19.9%
COc1cccc(NC(=O)C2c3cc(OC)c(OC)cc3C(=O)N(C)C2c2cccnc2)c1 (centres undefined) -4.27%
CCN1C(=O)C(CC(=O)Nc2ccc(OC)cc2)N(Cc2cccnc2)C1=S (centres undefined) -12.1%
CC(CCC(=O)O)(c1cc(Br)c(O)c(Br)c1)c1cc(Br)c(O)c(Br)c1 -17.9% [at 2.29 µM]
CC(C)CO/N=C1/C[C@@H](O)[C@@H](O)[C@@H]2[C@@H]3C(=O)N([C@@H](C)c4ccccc4)C(=O)[C@H]3CC[C@@H]12 -9.02% [at 11.4 µM]
CCCCNC(=O)CSc1nc2cc(OC)c(OC)cc2c(=O)n1Cc1ccc(OC)cc1 -11.3%
CCCN1CCN(CCCNC(=O)Cn2nc(-c3ccc(C)cc3)ccc2=O)CC1 1.86%
Cc1nc(C(=O)Nc2ccc(Cl)cc2Cl)nn1-c1cc(OC(C)C)c(Cl)cc1Cl -4.26%
NC(=O)C[C@H](N)C(N)=O -6.74% [at 11.4 µM]
CN(C)CCOC(=O)C1(c2ccccc2)CCOCC1 5.6%
Cc1ccc(OCC(=O)NNC(=O)CCC(=O)NCc2ccccc2)cc1 -22.3%
CC(=O)c1ccc(NC(=O)C2(c3ccccc3)CCOCC2)cc1 -7.53%
CCOc1ccc(-n2cc(C(=O)NCc3ccco3)c3cc(OC)c(OC)cc3c2=O)cc1 -10.7%
C=CCNC(=O)/C(=C\C=C\c1ccccc1)NC(=O)c1ccc(OCCCC)cc1 -2.51%
CCS(=O)(=O)N1CCC(C(=O)NCc2ccco2)CC1 17%
O=C(O)C1C2CCC(C2)C1C(=O)NCc1ccco1 (centres undefined) 9.79%
COc1ccc(S(=O)(=O)N(C)CC(=O)NCc2ccco2)cc1 -0.209%
C/C(CC(=O)NCc1ccco1)=N\NC(=O)Cc1ccccc1 -4.02%

AC50, active:
O=C(O)/C=C\C(=O)Nc1cccc2c1-c1ccccc1C2=O 2.51 µM
COc1ccc2c(=O)cc(-c3ccncc3)oc2c1OC 1.58 µM
CCOC(=O)c1oc2ccccc2c1NC(=O)c1ccc2c(c1)OCO2 1 µM
Cc1nc2cnc(Nc3ccccc3)nc2n(CCC#N)c1=O 0.631 µM
N#Cc1cccc(-c2nccc(NCc3ccccc3)n2)c1 0.501 µM
COCCn1c(=O)cnc2cnc(Nc3ccccc3)nc21 1 µM
CC(=O)Nc1c(C)nn(-c2ccc(C)c(C)c2)c1C 14.1 µM
O=c1c(CCc2ccccc2)nc2cncnc2n1Cc1ccc(F)cc1 10 µM
Cc1cc(C)c(C)c(S(=O)(=O)ON2C(=O)c3ccccc3C2=O)c1C 28.2 µM
COc1ccc2[nH]cc(CCNc3ccnc(-c4ccc(C(=O)N(C)C)cc4)n3)c2c1 12.6 µM
O=C1N=C(N2CCOCC2)S/C1=C\C=C/c1ccccc1 14.1 µM
C=CCNC(=S)Nc1ccc2nc(C)c(C)nc2c1 4.47 µM
Cc1cccc(CNc2ncnc3ccc(-c4ccc(C(=O)N(C)C)cc4)cc23)c1 15.8 µM
COc1cccc(NC(=O)COC(=O)c2c3c(nc4ccccc24)CCC(C)C3)c1 (centres undefined) 2.51 µM
CCCSc1nnc2n(N)c(=O)c3ccccc3n12 4.47 µM
COCCn1c(=O)c(-c2ccccc2)nc2cnc(Nc3ccccc3)nc21 5.01 µM
O=c1c2ccccc2nc2n1CCC2 6.31 µM
COc1ccc(CNc2nc(-c3cccc(C#N)c3)nc3ccccc23)c(OC)c1 2.51 µM
Clc1ccc(Cl)c(SCCCN2CCNCC2)c1 0.501 µM
CN1CCN(c2ncc3nc(-c4cccs4)c(=O)n(-c4ccccc4)c3n2)CC1 3.16 µM
Cc1cccc2c1OCC/C2=N\NC(=O)COc1ccccc1Cl 0.891 µM
Cc1cc(C)c2cc(CN(Cc3nnnn3Cc3ccc(F)cc3)C3CCCC3)c(=O)[nH]c2c1 14.1 µM
COc1cc(/C=C(\C#N)C(=O)c2ccc(O)c(O)c2)cc(I)c1O 15.8 µM
CCNc1ncc2nc(-c3ccccc3)c(=O)n(CCC#N)c2n1 3.16 µM
CC(Oc1ccc(Cl)cc1Cl)C(=O)/C=C/N(C)C (centres undefined) 7.08 µM
O=C1Cc2c([nH]c3ccc(Br)cc23)-c2ccccc2N1 0.158 µM
CCC(=O)OCN1C(=O)C=CC1=O 3.16 µM
CCCc1cc(=O)oc2c(CN3CCOCC3)c(O)ccc12 14.1 µM
c1cc(CSSCc2ccncc2)ccn1 2 µM
Cc1cc(Oc2ccccc2)nc(NCc2ccccc2)n1 12.6 µM
CC1(C)Oc2cc(N)c([N+](=O)[O-])cc2O1 8.91 µM
Cc1ccc(/C=C/c2nnc(-c3cccs3)o2)cc1 8.91 µM
C/C(=N\OC(=O)NC1CCCCC1)c1sc(-c2ccccc2)nc1C 7.08 µM
CC1=C(C(=O)OCc2ccccc2)C(c2ccccc2)NC(=O)N1CCCCCC(=O)O (centres undefined) 20 µM
